From PubChem BioAssay (NCI) come the findings set out here.

Assay [1] in a line: NCI Yeast Anticancer Drug Screen. Data for the rad50 strain (AID 155).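 Note: 0% = growth of vehicle-only cultures of the same strain.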 The conditions noted are these: S. cerevisiae rad50 strain growth inhibition, active compounds read high. The method in brief:
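Compounds were tested on a yeast strain with an engineered DNA damage repair alteration; the reported value is growth inhibition normalised to vehicle treatment.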

A short description of assay [2]: NCI Yeast Anticancer Drug Screen. Data for the mec2-1 strain (AID 157). The conditions noted are these: S. cerevisiae mec2-1 strain, active compounds read high. The method in brief:
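Readout is yeast growth inhibition, normalised to vehicle-treated controls, in the mec2-1 strain exposed to compound.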

A short description of assay [3]: NCI Yeast Anticancer Drug Screen. Data for the sgs1 mgt1 strain (AID 161).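 Note: 0% = growth of cultures given vehicle only.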 The conditions noted are these: S. cerevisiae sgs1 mgt1 strain, active compounds read high. A digest of the protocol: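 Yeast cells carrying a defined DNA-repair defect were exposed to test compounds. Growth inhibition was measured relative to vehicle-treated controls.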
Assay [4] can be described thus: NCI Yeast Anticancer Drug Screen. Data for the cln2 rad14 strain (AID 165).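 Note: 0% = growth equal to vehicle treated cultures.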 The conditions noted are these: S. cerevisiae cln2 rad14 strain, active compounds read high. A digest of the protocol: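 Relative to vehicle controls, growth inhibition of compound-treated cln2 rad14 yeast was recorded.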
Assay [5] is described as follows: NCI Yeast Anticancer Drug Screen. Data for the bub3 strain (AID 167). The following applies: S. cerevisiae bub3 mutant strain, active compounds read high. A digest of the protocol: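 Growth of a checkpoint-deficient yeast mutant is measured after compound exposure. Values represent inhibition relative to vehicle.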
Assay [6] in a line: NCI Yeast Anticancer Drug Screen. Data for the mlh1 rad18 strain (AID 175). The following applies: S. cerevisiae mlh1 rad18 strain growth inhibition, active compounds read high. A digest of the protocol: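 Test agents were incubated with a yeast strain of defined genotype (DNA damage repair defect). Inhibition of growth was derived by comparison with vehicle-exposed cultures.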
Setting [7] is: at 5.0 µM (retest, dose inferred, filed as 0.5).
Where [8] appears, read: at 50.0 µM (retest, dose inferred, filed as 5.0).

About 79,000 compounds went through this panel and 15% of them were active in at least one assay; those are over-represented in the sample as a whole. A number with no mark means an inactive call. Calls of active or inactive are those of the source. Cut-off read from the data, not from the text of the source: active = growth inhibition above about 70%; inactive = the rest.

For `O=[N+]([O-])c1cccc(S(=O)(=O)Nc2cccc3ccccc23)c1`, the growth inhibition in assay [1] (setting [7]) was 4%; in assay [1] (setting [8]) it was 97% (active); in assay [1] (at 50.0 µM) it was 99% (active); in assay [2] (setting [7]) it was 1%; in assay [2] (setting [8]) it was 98% (active); in assay [2] (at 50.0 µM), 99.2% (active). The growth inhibition in assay [3] (setting [7]) is 2%; in assay [3] (setting [8]) it was 97% (active); in assay [3] (at 50.0 µM), 99.2% (active); in assay [4] (setting [7]), 4%; in assay [4] (setting [8]), 98% (active); in assay [4] (at 50.0 µM), 99.2% (active). Besides, the growth inhibition in assay [5] (setting [7]) was 1%; in assay [5] (setting [8]), 97% (active); in assay [5] (at 50.0 µM), 99.2% (active); in assay [6] (setting [7]), -3%; in assay [6] (setting [8]), 97% (active); in assay [6] (at 50.0 µM), 98.7% (active).

For `O=C1c2ccccc2C(=O)c2sc(Nc3cc(Cl)ccc3Cl)nc21`, the growth inhibition in assay [1] (setting [7]) was 58%; in assay [1] (setting [8]), 98% (active); in assay [1] (at 50.0 µM) it was 82.3% (active); in assay [2] (setting [7]), 72% (active); in assay [2] (setting [8]), 99% (active); in assay [2] (at 50.0 µM), 88.2% (active). In addition, the growth inhibition in assay [3] (setting [7]) was 67%; in assay [3] (setting [8]) it was 99% (active); in assay [3] (at 50.0 µM) it was 88.3% (active); in assay [4] (setting [7]), 52%; in assay [4] (setting [8]), 97% (active); in assay [4] (at 50.0 µM), 86.5% (active). Further, the growth inhibition is 87% (active) in assay [5] (setting [7]); 98% (active) in assay [5] (setting [8]); 83.8% (active) in assay [5] (at 50.0 µM); 63% in assay [6] (setting [7]); 98% (active) in assay [6] (setting [8]); 90.5% (active) in assay [6] (at 50.0 µM).

Turning to `COC12C(COC(N)=O)C3=C(C(=O)C(C)=C(N)C3=O)N1CC1C2N1C(=O)c1ccc(Cl)c(Cl)c1` (configuration not stated), the growth inhibition in assay [1] (setting [7]) is 32%; in assay [1] (setting [8]), 93% (active); in assay [1] (at 50.0 µM), 82.2% (active); in assay [2] (setting [7]) it was 29%; in assay [2] (setting [8]), 96% (active); in assay [2] (at 50.0 µM), 85.3% (active). Moreover, the growth inhibition in assay [3] (setting [7]) was 12%; in assay [3] (setting [8]), 95% (active); in assay [3] (at 50.0 µM), 89.2% (active); in assay [4] (setting [7]) it was 11%; in assay [4] (setting [8]), 94% (active); in assay [4] (at 50.0 µM), 80.5% (active). Also, the growth inhibition in assay [5] (setting [7]) was 22%; in assay [5] (setting [8]), 95% (active); in assay [5] (at 50.0 µM), 83.8% (active); in assay [6] (setting [7]), 37%; in assay [6] (setting [8]), 95% (active); in assay [6] (at 50.0 µM), 88% (active).

Take `CCN(CC)CCCCCCNc1cc(C)cc2ccc(C)nc12`: the growth inhibition in assay [1] (setting [7]) is 8%; in assay [1] (setting [8]) it was 59%; in assay [1] (at 50.0 µM), 65.8%; in assay [2] (setting [7]), 0%; in assay [2] (setting [8]), 22%; in assay [2] (at 50.0 µM), 45.7%. In addition, the growth inhibition in assay [3] (setting [7]) was 11%; in assay [3] (setting [8]), 58%; in assay [3] (at 50.0 µM) it was 39.1%; in assay [4] (setting [7]), 0%; in assay [4] (setting [8]) it was 36%; in assay [4] (at 50.0 µM), 8.2%. The growth inhibition in assay [5] (setting [7]) was 7%; in assay [5] (setting [8]), 62%; in assay [5] (at 50.0 µM) it was 79.7% (active); in assay [6] (setting [7]) it was 21%; in assay [6] (setting [8]) it was 40%; in assay [6] (at 50.0 µM), 47.5%.

On to `Cc1[nH]c2ccccc2c1C(C)CC(O)c1ccccc1` (configuration not stated), for which the growth inhibition in assay [1] (setting [7]) was 5%; in assay [1] (setting [8]), 68%; in assay [1] (at 50.0 µM), 95% (active); in assay [2] (setting [7]) it was -4%; in assay [2] (setting [8]), 73% (active); in assay [2] (at 50.0 µM), 85.5% (active). In addition, the growth inhibition in assay [3] (setting [7]) was 2%; in assay [3] (setting [8]), 62%; in assay [3] (at 50.0 µM), 90.2% (active); in assay [4] (setting [7]) it was 11%; in assay [4] (setting [8]), 29%; in assay [4] (at 50.0 µM), 95.8% (active). Further, the growth inhibition in assay [5] (setting [7]) is 3%; in assay [5] (setting [8]), 67%; in assay [5] (at 50.0 µM) it was 88.7% (active); in assay [6] (setting [7]), 8%; in assay [6] (setting [8]) it was 88% (active); in assay [6] (at 50.0 µM), 95.2% (active).

In the case of `CCC/C(=N\NC(=S)N(C)C)c1ccccn1`, the growth inhibition in assay [1] (setting [7]) is 89% (active); in assay [1] (setting [8]), 99% (active); in assay [1] (at 50.0 µM), 99.5% (active); in assay [2] (setting [7]), 97% (active); in assay [2] (setting [8]), 99% (active); in assay [2] (at 50.0 µM), 99.6% (active). The growth inhibition in assay [3] (setting [7]) was 88% (active); in assay [3] (setting [8]) it was 99% (active); in assay [3] (at 50.0 µM), 99.5% (active); in assay [4] (setting [7]), 80% (active); in assay [4] (setting [8]), 99% (active); in assay [4] (at 50.0 µM), 99.4% (active). Moreover, the growth inhibition in assay [5] (setting [7]) is 85% (active); in assay [5] (setting [8]), 98% (active); in assay [5] (at 50.0 µM) it was 99.5% (active); in assay [6] (setting [7]), 94% (active); in assay [6] (setting [8]), 99% (active); in assay [6] (at 50.0 µM) it was 99.5% (active).

Take `Cc1cc2c(Br)cc(Br)c(O)c2nc1C(=O)c1ccccc1`: the growth inhibition in assay [1] (setting [7]) was 23%; in assay [1] (setting [8]), 39%; in assay [1] (at 50.0 µM) it was 31.8%; in assay [2] (setting [7]), 16%; in assay [2] (setting [8]), 38%; in assay [2] (at 50.0 µM), 19.5%. Moreover, the growth inhibition is 37% in assay [3] (setting [7]); 90% (active) in assay [3] (setting [8]); 35.8% in assay [3] (at 50.0 µM); 33% in assay [4] (setting [7]); 80% (active) in assay [4] (setting [8]); 43.9% in assay [4] (at 50.0 µM). The growth inhibition in assay [5] (setting [7]) is 20%; in assay [5] (setting [8]) it was 87% (active); in assay [5] (at 50.0 µM) it was 29.9%; in assay [6] (setting [7]) it was 32%; in assay [6] (setting [8]), 33%; in assay [6] (at 50.0 µM) it was 21.8%.

For `O=C(O)c1ccccc1C(c1ccccc1)c1ccccc1`, the growth inhibition in assay [1] (setting [7]) was 15%; in assay [1] (setting [8]), 62%; in assay [1] (at 50.0 µM), 44.4%; in assay [2] (setting [7]), -8%; in assay [2] (setting [8]) it was 44%; in assay [2] (at 50.0 µM), 65.2%. Besides, the growth inhibition in assay [3] (setting [7]) is 26%; in assay [3] (setting [8]) it was 71% (active); in assay [3] (at 50.0 µM) it was 85.8% (active); in assay [4] (setting [7]), 13%; in assay [4] (setting [8]), 84% (active); in assay [4] (at 50.0 µM), 74.3% (active). For the same compound, the growth inhibition is 25% in assay [5] (setting [7]); 79% (active) in assay [5] (setting [8]); 75.3% (active) in assay [5] (at 50.0 µM); 6% in assay [6] (setting [7]); 84% (active) in assay [6] (setting [8]); 67% in assay [6] (at 50.0 µM).

With `O=C1CCSC(=S)N1c1ccccc1C(F)(F)F`, the growth inhibition was 7% in assay [1] (setting [7]); 99% (active) in assay [1] (setting [8]); 99.1% (active) in assay [1] (at 50.0 µM); 4% in assay [2] (setting [7]); 99% (active) in assay [2] (setting [8]); 99.5% (active) in assay [2] (at 50.0 µM). Further, the growth inhibition in assay [3] (setting [7]) is 9%; in assay [3] (setting [8]) it was 99% (active); in assay [3] (at 50.0 µM), 99.5% (active); in assay [4] (setting [7]), 7%; in assay [4] (setting [8]) it was 98% (active); in assay [4] (at 50.0 µM), 98.6% (active). The growth inhibition in assay [5] (setting [7]) is 0%; in assay [5] (setting [8]) it was 99% (active); in assay [5] (at 50.0 µM), 99.2% (active); in assay [6] (setting [7]), 1%; in assay [6] (setting [8]) it was 99% (active); in assay [6] (at 50.0 µM), 99.3% (active).
